Out of some 39,000 compounds screened, about 220 (0.56%) showed activity. This is one part of a sample in which actives are shown more often than they occur.
Test system: Escherichia coli K-12 BW25113
Test: relative growth (OD600 normalised to plate interquartile mean) (fraction); higher = less growth inhibition, active = 0.2 or less
Settings: 50 µM; LB; incubation time: overnight (16-24 h)
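Further: Wild-type cells incubated without shaking, value is the mean of two biological replicates.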

SMILES	relative growth
C[C@@H]1CN([C@@H](C)CO)C(=O)c2cccc(NC(=O)C3CCOCC3)c2O[C@@H]1CN(C)C(=O)Nc1ccc2c(c1)OCO2	1.01 (inactive)
CN[C@H]1CN(c2ccc3c(=O)c(C(=O)O)cn(-c4nccs4)c3n2)C[C@@H]1OC	0.0372 (active)
Nc1ncn(C2OC(CO)C(O)C2O)c(=O)n1 (centres undefined)	0.05 (active)
CCc1nnc(N)[nH]1	0.947 (inactive)
C[C@H](CO)N1C[C@H](C)[C@H](CN(C)C(=O)Nc2ccc3c(c2)OCO3)OCCCC[C@H](C)Oc2ccc(NC(=O)Cc3ccccc3)cc2C1=O	0.991 (inactive)
NCCC(O)C(=O)NC1CC(N)C(OC2OC(CN)C(O)C(O)C2O)C(O)C1OC1OC(CO)C(O)C(N)C1O.O (centres undefined)	0.0465 (active)
Nc1nnc(-c2ccc([N+](=O)[O-])o2)o1	0.258 (inactive)
COCC#Cc1cnc2c(c1)C(=O)N([C@H](C)CO)C[C@H](C)[C@@H](CN(C)S(=O)(=O)c1ccccc1)O2	1 (inactive)
COc1ccc(CN(C)C[C@H]2OCCCC[C@H](C)Oc3ccc(NC(=O)Nc4ccc(OC)cc4)cc3C(=O)N([C@@H](C)CO)C[C@H]2C)cc1	0.901 (inactive)
C[C@@H]1CN([C@H](C)CO)C(=O)CCCn2cc(nn2)CO[C@H]1CN(C)C(=O)C1CC1	1.02 (inactive)
CN(C)CC(=O)N[C@@H]1C=C[C@H](CC(=O)NCCN2CCCCC2)O[C@@H]1CO	0.999 (inactive)
NC[C@H]1CC[C@H](C(=O)N2CCC(c3ccncc3)CC2)CC1	1.03 (inactive)
COc1nc(C)nc(Cl)c1NC1=NCCN1	1.03 (inactive)
COCC#Cc1ccc2c(c1)O[C@H](CN(C)C(=O)C1CCCCC1)[C@H](C)CN([C@H](C)CO)S2(=O)=O	0.988 (inactive)
Cc1nn(C)cc1NC(=O)C[C@@H]1CC[C@@H]2[C@H](COc3ccc(NC(=O)C4CCOCC4)cc3C(=O)N2C)O1	0.986 (inactive)
O=C(NO)c1cn(-c2cccc(C(=O)N3CCC4(CC3)C(=O)NCN4c3ccccc3)c2)nn1	0.0368 (active)
CC[C@@H](C)CCCCC(=O)N[C@@H](CCN)C(=O)N[C@H](C(=O)N[C@@H](CCN)C(=O)N[C@H]1CCNC(=O)[C@H]([C@@H](C)O)NC(=O)[C@H](CCN)NC(=O)[C@H](CCN)NC(=O)[C@H](CC(C)C)NC(=O)[C@@H](Cc2ccccc2)NC(=O)[C@@H](CCN)NC1=O)[C@@H](C)O	0.0424 (active)
NC(=O)c1cc[n+](CC2=C(C(=O)[O-])N3C(=O)C(NC(=O)C(c4ccccc4)S(=O)(=O)[O-])C3SC2)cc1.[Na+] (centres undefined)	1.08 (inactive)
C[C@H](CO)N1C[C@H](C)[C@H](CN(C)CC2CC2)Oc2ccc(NS(=O)(=O)c3cn(C)cn3)cc2CC1=O	0.99 (inactive)
CC[C@H]1OC(=O)[C@H](C)[C@@H](O[C@H]2C[C@@](C)(OC)[C@@H](O)[C@H](C)O2)[C@H](C)[C@@H](O[C@@H]2O[C@H](C)C[C@H](N(C)C)[C@H]2O)[C@](C)(O)C[C@@H](C)[C@@H]2N[C@@H](COCCOC)O[C@H]([C@H]2C)[C@]1(C)O	0.469 (inactive)
COc1ccc(S(=O)(=O)N(C)C[C@H]2OCCCC[C@@H](C)Oc3ccc(NC(=O)Nc4ccc(F)cc4)cc3C(=O)N([C@H](C)CO)C[C@@H]2C)cc1	1.07 (inactive)
COc1ccc(CN(C)C[C@@H]2OCCCC[C@H](C)Oc3ccc(NS(=O)(=O)c4ccc(OC)cc4)cc3C(=O)N([C@H](C)CO)C[C@H]2C)cc1	0.994 (inactive)
COc1ccc(CN(C)C[C@H]2Oc3ccc(NC(=O)Nc4ccc(C(F)(F)F)cc4)cc3CC(=O)N([C@@H](C)CO)C[C@H]2C)cc1	0.99 (inactive)

SMILES	relative growth
CC(C)NC(=O)Nc1ccc2c(c1)C(=O)N([C@@H](C)CO)C[C@H](C)[C@H](CN(C)CC1CCCCC1)OCCCC[C@H](C)O2	1.01 (inactive)
C[N+](C)(CCOc1ccccc1)Cc1ccccc1.O=C(O)c1cc2ccccc2c(Br)c1O	0.944 (inactive)
C[C@H](CO)N1C[C@H](C)[C@H](CN(C)C(=O)Nc2ccc(C(F)(F)F)cc2)Oc2ccc(NC(=O)CCCCCC(=O)Nc3ccccc3N)cc2C1=O	0.925 (inactive)
CCN1CCN(C(=O)NC(C(=O)NC2C(=O)N3C2SC(C)(C)C3C(=O)[O-])c2ccccc2)C(=O)C1=O.[Na+] (centres undefined)	0.0465 (active)
CCOC(=O)c1c[nH]c(CC(C)=O)nc1=O	0.999 (inactive)
O=C1CN(N=Cc2ccc([N+](=O)[O-])o2)C(=O)N1	0.0462 (active)
COC1C(OC(N)=O)C(O)C(Oc2ccc3c([O-])c(NC(=O)c4ccc(O)c(CC=C(C)C)c4)c(=O)oc3c2C)OC1(C)C.[Na+] (centres undefined)	0.701 (inactive)
CN(C)c1ccc(O)c2c1C[C@H]1C[C@H]3[C@H](N(C)C)C(=O)[C@@H](C(N)=O)C(=O)[C@@]3(O)C(=O)[C@H]1C2=O	0.0587 (active)
Cc1cn([C@H]2C[C@H](N=[N+]=[N-])[C@@H](CO)O2)c(=O)[nH]c1=O	0.048 (active)
C[C@@H]1CN([C@@H](C)CO)C(=O)Cc2cc(NC(=O)Cn3cnnn3)ccc2O[C@H]1CN(C)C(=O)Nc1ccc(C(F)(F)F)cc1	0.993 (inactive)
Cc1nnc(SCC2=C(C(=O)O)N3C(=O)[C@@H](N)[C@H]3SC2)s1	1 (inactive)
CC(O)C1C(=O)N2C(C(=O)[O-])=C(SC3Cn4cnc[n+]4C3)C(C)C12 (centres undefined)	0.307 (inactive)
COc1ccc(-c2cn(CCCNC(=O)[C@H](Cc3ccccc3)NS(=O)(=O)c3ccc(C)cc3)nn2)cc1OC	1.02 (inactive)
C[C@H](CO)N1C[C@H](C)[C@H](CN(C)C(=O)Nc2ccc(N3CCN(C)CC3)cc2)OCc2cnnn2CCCC1=O	0.983 (inactive)
C[C@H](CO)N1C[C@H](C)[C@@H](CN(C)Cc2ccc3c(c2)OCO3)Oc2c(NC(=O)Nc3cccc4ccccc34)cccc2C1=O	1.01 (inactive)
COC(=O)C[C@@H]1CC[C@@H]2[C@@H](COc3ccc(NS(=O)(=O)c4ccccc4Cl)cc3C(=O)N2C)O1	1.03 (inactive)
CCN1CCN(C(=O)N[C@@H](C(=O)N[C@@H]2C(=O)N3[C@@H]2SC(C)(C)[C@@H]3C(=O)O)c2ccccc2)C(=O)C1=O	0.606 (inactive)
CC[C@H]1OC(=O)[C@H](C)[C@@H](O[C@H]2C[C@@](C)(OC)[C@@H](O)[C@H](C)O2)[C@H](C)[C@@H](O[C@@H]2O[C@H](C)C[C@H](N(C)C)[C@H]2O)[C@](C)(O)C[C@@H](C)C(=O)[C@H](C)[C@@H](O)[C@]1(C)O	0.0484 (active)
Cc1noc(C)c1S(=O)(=O)N(C)C[C@@H]1OCCCC[C@H](C)Oc2ccc(NC(=O)Nc3ccc(F)cc3)cc2C(=O)N([C@H](C)CO)C[C@@H]1C	1 (inactive)
CC1=C(C)C(=O)C(CCCCCCCCCC[P+](c2ccccc2)(c2ccccc2)c2ccccc2)=CC1=O	0.308 (inactive)
NCC1OC(OC2C(CO)OC(OC3C(O)C(N)CC(N)C3OC3OC(CN)C(O)C(O)C3N)C2O)C(N)C(O)C1O.O=S(=O)(O)O.O=S(=O)(O)O.O=S(=O)(O)O (centres undefined)	1.2 (inactive)
C[C@@H]1CCCCO[C@H](CN(C)Cc2ccc3c(c2)OCO3)[C@H](C)CN([C@@H](C)CO)C(=O)c2cc(NC(=O)NC3CCCCC3)ccc2O1	1.01 (inactive)
COC(=O)C(=C1OC(=O)C(c2ccccc2)=C1O)c1ccccc1	0.951 (inactive)

SMILES	relative growth
Cc1noc(C)c1S(=O)(=O)N(C)C[C@H]1Oc2c(NS(=O)(=O)c3cn(C)cn3)cccc2C(=O)N([C@H](C)CO)C[C@@H]1C	0.992 (inactive)
CCCCCCCCCCCCCCCC(=O)OCC(NC(=O)C(Cl)Cl)C(O)c1ccc([N+](=O)[O-])cc1 (centres undefined)	0.559 (inactive)
C[C@@H]1CN([C@H](C)CO)C(=O)CCCn2nncc2CO[C@H]1CN(C)S(=O)(=O)c1ccc(-c2ccccc2)cc1	0.979 (inactive)
Cn1sccc1=O	0.0369 (active)
COc1ccc(S(=O)(=O)N(C)C[C@@H]2Oc3ncc(C#Cc4ccc(F)cc4)cc3C(=O)N([C@H](C)CO)C[C@@H]2C)cc1	1.05 (inactive)
CCC1OC(=O)C(C)C(OC2CC(C)(OC)C(O)C(C)O2)C(C)C(OC2OC(C)CC(N(C)C)C2O)C(C)(O)CC(C)C2NC(COCCOC)OC(C2C)C1(C)O (centres undefined)	0.433 (inactive)
COC1(NC(=O)Cc2cccs2)C(=O)N2C(C(=O)[O-])=C(COC(N)=O)CSC21.[Na+] (centres undefined)	0.0688 (active)
C[C@@H]1CN([C@H](C)CO)C(=O)Cc2cc(NS(=O)(=O)c3cccs3)ccc2O[C@@H]1CN(C)Cc1ccc(Cl)c(Cl)c1	1.01 (inactive)
CCCNC(=O)N1C[C@H](C)[C@H](OC)CN(C)C(=O)c2ccc(NS(=O)(=O)CC(F)(F)F)cc2OC[C@H]1C	0.974 (inactive)
C[C@@H]1CN([C@H](C)CO)C(=O)c2cc(NS(=O)(=O)c3ccc(F)cc3)ccc2O[C@@H](C)CCCCO[C@H]1CN(C)Cc1ccccc1	0.999 (inactive)
O=c1c(O[C@@H]2O[C@H](CO)[C@@H](O)[C@H](O)[C@H]2O)c(-c2ccc(O)c(O)c2)oc2cc(O)cc(O)c12	1.04 (inactive)
CCn1cc(C(=O)O)c(=O)c2cc(F)c(N3CCNCC3)nc21	0.049 (active)
C[C@@H]1CN([C@@H](C)CO)C(=O)c2cccc(NC(=O)Nc3ccc(F)cc3)c2O[C@H]1CN(C)S(=O)(=O)c1cn(C)cn1	0.984 (inactive)
NCCn1cccn1	1.01 (inactive)
CC(C)NC(=O)Nc1ccc2c(c1)C(=O)N([C@H](C)CO)C[C@H](C)[C@H](CN(C)CC1CCCCC1)OCCCC[C@@H](C)O2	0.955 (inactive)
COCCOC(=O)N1C(=O)[C@@]2(c3cc(C#Cc4ccc(OC)cc4)ccc31)[C@H](C(=O)N1CCN(c3ncccn3)CC1)[C@H]1C(=O)O[C@H](c3ccccc3)[C@H](c3ccccc3)N1[C@@H]2c1ccccc1OCCO	1.07 (inactive)
C[C@@H]1CCCCO[C@H](CN(C)S(=O)(=O)c2ccc(F)cc2)[C@H](C)CN([C@@H](C)CO)C(=O)c2cc(NC(=O)Nc3ccc4c(c3)OCO4)ccc2O1	1 (inactive)
C[C@H]1CN([C@@H](C)CO)C(=O)c2ccccc2-c2ccccc2CO[C@H]1CN(C)S(=O)(=O)c1ccc(C(F)(F)F)cc1	1.04 (inactive)
C[C@@H]1CCCCO[C@H](CN(C)Cc2ccccc2)[C@@H](C)CN([C@@H](C)CO)C(=O)c2cc(NS(=O)(=O)c3ccc(Cl)cc3)ccc2O1	0.981 (inactive)
O=C(/C=C/c1cccc(-c2cn(-c3cccc(C(=O)N4CCC5(CC4)C(=O)NCN5c4ccccc4)c3)nn2)c1)NO	0.972 (inactive)
C[C@@H]1CCCCO[C@H](CN(C)Cc2ccncc2)[C@H](C)CN([C@H](C)CO)C(=O)c2cc(NC(=O)Nc3ccccc3)ccc2O1	0.834 (inactive)
C[C@@H]1CN([C@@H](C)CO)C(=O)c2cc(NC(=O)C3CCCCC3)ccc2O[C@@H](C)CCCCO[C@H]1CN(C)Cc1ccc(C(=O)O)cc1	0.977 (inactive)
Cc1noc(C)c1NC(=O)Nc1ccc2c(c1)C(=O)N([C@@H](C)CO)C[C@H](C)[C@@H](CN(C)S(=O)(=O)c1ccccc1)O2	0.987 (inactive)

Reference: the supplement of paper PMC9446081
